ATXN viability: reduces viability in counter-screen for ATXN expression inhibitors; Potency, µM (series often up to 56.7 µM), hits mostly cytotoxic; 0.49% of 400,000 active; S2 cells (HEK-293 line with an ATXN2-luciferase reporter) viability, CellTiter-Fluor protease fluorescence, 24 h; further: nearly all actives have a fitted effect of over 40% in size
ATXN2 expr inh: ATXN2 expression inhibition; HEK-293 ATXN2-luciferase reporter, luminescence, 24 h; Potency, µM (highest dose often 57 µM), for inactives: at the top dose activity change, negative = inhibition, actives largely listed as inhibitors; 0.72% of 360,000 active; AID 1745845; further: on the % scale 0 is the no-effect control and ±100 the full control effect; nearly all actives have a fitted effect of over 55% in size
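qHTS (up to 57 uM final) was run with 24 h compound exposure of reporter cells at 37 °C. Each well was multiplexed: SteadyGlo luminescence measured ATXN2-luciferase expression after a fluorogenic Gly-Phe-AFC viability readout (25 uM final).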
TGFb SMAD3 inh: inhibitors of TGF-b signaling | HepG2 CAGA-GFP TGF-b/SMAD3 reporter, GFP fluorescence, 18 h; TGF-beta stimulated, 500 pg/mL final | Potency, µM (doses to about 46.1 µM), for the others: top-dose activity, negative = inhibition, most hits filed as inhibitors | 1.2% of 410,000 active | AID 588855; further: on the % scale 0 is the no-effect control and ±100 the full control effect; nearly all actives have a fitted effect of over 65% in size
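Smad-responsive CAGA-GFP expression was quantified in HEPG2 cells exposed to compounds and 500 pg/mL final TGF-beta for 18 h at 37 degrees C; unstimulated wells defined full inhibition.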
HepG2 viability: kills HepG2 cells in TGF-b inhibitor counter-screen; HepG2 CAGA-GFP viability, ATP luminescence, 18 h; Potency, µM (top dose mostly 46.1 µM), for the others: at the top dose activity change, negative = cytotoxicity, hits mostly cytotoxic; 0.76% of 410,000 active; AID 588856
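CellTiter-Glo luminescence gave cytotoxicity after 18 hours at 37 degrees C. The cells were HepG2 CAGA-GFP in 1% FBS DMEM, stimulated with 500 pg/mL TGF-beta after compound addition. %Activity was normalised to no-cell wells (complete cell-killing) and DMSO (no toxicity), and curves were fitted and classified.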
Nrf2 block: blocks Nrf2 signaling; A549 ARE-Fluc reporter, luciferase luminescence, 18-24 h; Potency, µM (top dose mostly 46 µM), inactives show at the highest dose activity change, negative = inhibition, hits mostly inhibitors; 2.1% of 360,000 active; further: on the % scale 0 is the no-effect control and ±100 the full control effect; nearly all actives have a fitted effect of over 60% in size
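A549 ARE_Fluc cells, 5000/well, 5% FBS OPTI-MEM; compounds in dose-response, 18-24 h at 37 °C/5% CO2; CellTiter-Fluor viability read (Ex 405/Em 525), then BugLite luciferase luminescence = Nrf2 activity.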
A549 tox: kills or reduces viability of A549 cells in Nrf2 counter-screen; Potency, µM (titrated, usually from 46 µM), without a hit: top-dose activity change, negative = cytotoxicity, usual class: inhibitors; AID 504648; 0.16% of 390,000 active; A549 ARE-Fluc cells, CellTiter-Fluor viability, 18-24 h; further: on the % scale 0 is the no-effect control and ±100 the full control effect
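A549 ARE-Fluc cells in 5% FBS OPTI-MEM, 5000 cells/well, rested 2 h then exposed to compounds in concentration-response for 18-24 h at 37 °C. Viability by CellTiter-Fluor fluorescence (Ex 405/Em 525) after 30 min; luciferase luminescence (BugLite, 15 min, RT) read afterwards.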
* hit, by the source's call; i = inactive; ? = inconclusive; . = no result given; ! = not active in a repeat. Only some compounds are listed: those with a hit (about 3.8% of all), similar ones and a draw of the others. The call rests on the fitted dose curve; in most records, active means well fitted curve in the direction sought with a large enough effect; inconclusive means small, poorly fitted or top-dose-only effect, or another doubt; inactive means no such curve, though single readings can be large; an effect the other way counts as inactive or inconclusive. Potency means the concentration at half of the fitted maximal effect.

SMILES | ATXN viability | ATXN2 expr inh | TGFb SMAD3 inh | HepG2 viability | Nrf2 block | A549 tox
COc1cccc(/C=N/NC(=O)c2cc3cc([N+](=O)[O-])ccc3s2)c1O | . | ? | 0% | 10µM* | 15µM* | ?
COc1cc(/C=C/C(=O)c2ccc(C)c([N+](=O)[O-])c2)cc(OC)c1O | i | ? | 13µM* | -44% | ? | 5%
CC(C)CN(C(=O)CN(C)CC(=O)Nc1ccc(Cl)c(C(F)(F)F)c1)c1c(N)n(CC(C)C)c(=O)[nH]c1=O | i | -15% | -3% | -8% | ? | -16%
CSC1=C(C#N)C(c2ccc3c(c2)OCO3)C2=C(CCCC2=O)N1 (centres undefined) | i | 5% | -25% | -17% | -9% | -11%
C/C(=N\NC(=O)COc1cccc(Cl)c1)c1ccc2c(c1)OCCO2 | i | 17% | 1% | 8% | -22% | 1%
CC1Cc2ccccc2N1C(=O)c1ccc(N2CCCCC2)c([N+](=O)[O-])c1 (centres undefined) | i | 3% | ? | -36% | 23µM* | -13%
Cc1noc(C)c1-c1ccc2ncnc(NCc3ccc(F)cc3)c2c1 | . | . | . | . | -11% | 3%
COc1cccc(Nc2ccc([N+](=O)[O-])c3nonc23)c1 | ? | -12% | -23% | 1% | ? | 18µM*
CC(=O)CC(C)(C)NC(C)=S | i | 1% | -1% | 17% | 3% | -7%
O=C(Nc1cc(F)ccc1F)C1COc2ccccc2C1 (centres undefined) | i | 3% | 20% | -4% | . | 5%
COCCc1ccccn1 | i | 17% | . | . | . | .
Cc1cccc(C)c1NC(=O)c1nc(S(=O)(=O)Cc2ccccc2)ncc1Cl | ? | ? | 11µM* | -178% | ? | 0%
CC(=O)c1ccc(S(=O)(=O)Nc2ccc(C(=O)NCCCn3ccnc3)cc2)cc1 | i | . | 1% | -37% | -10% | 15%
Cc1ccc(-c2csc3ncnc(Sc4nnnn4-c4ccccc4)c23)cc1 | . | . | 6.3µM* | -97% | . | .
Clc1ccc(C2=NNC(=NCc3ccc4c(c3)OCO4)SC2)cc1 | ? | 3% | 16µM* | -33% | 23µM* | ?
COc1cccc(C(c2sc3nc(-c4ccco4)nn3c2O)N2CCN(C)CC2)c1 (centres undefined) | i | 4% | 19% | 1% | . | -3%
CCC(=O)Nc1ccc2oc(-c3cccc(C)c3)nc2c1 | i | 34% | 0% | 20µM* | ? | -2%
COc1ccc2c(c1)C(C)(CCN)C(=O)N2C (centres undefined) | i | 0% | -1% | 8% | -2% | -4%
Cc1ccc(-c2nc(CSCC(=O)N3CCN(c4ccccn4)CC3)c(C)o2)cc1 | ? | ? | ? | 1% | 16µM* | -19%
NS(=O)(=O)c1ccc(N=C2C(=O)Nc3ccccc32)cc1 | i | -7% | 0% | 7% | 5% | -2%
O=C(c1ccccc1F)N1N=C(C(F)(F)F)CC1(O)c1ccccc1 (centres undefined) | ? | . | -19% | -18% | . | .
COc1ccccc1CNC(=O)C1CCCN(c2nnc(C)c3c(C)n(-c4ccccc4)nc23)C1 (centres undefined) | ? | -10% | ? | -53% | -35% | -7%
Cc1ccc(S(=O)(=O)c2nnn3c2nc(N2CCN(c4ccc(F)cc4)CC2)c2cc(Cl)ccc23)cc1C | i | 5% | -3% | 10% | 12% | 0%
COc1ccc(-c2nn(-c3ccccc3)cc2/C=N/Nc2ccc3ccccc3n2)cc1OC | . | -21% | ? | 4.5µM* | -20% | ?
C=CCn1c(C)cc(C(=O)COc2ccc(N(C)S(=O)(=O)c3ccc(NC(C)=O)cc3)cc2)c1C | ? | -22% | -18% | -32% | 16µM* | -23%
SMILES | ATXN viability | ATXN2 expr inh | TGFb SMAD3 inh | HepG2 viability | Nrf2 block | A549 tox
CC1CCN(S(=O)(=O)c2nnc(NC(=O)c3cccc(Br)c3)s2)CC1 | . | . | 4.5µM* | -37% | -11% | 5%
Cc1csc(CN(C)C(=O)CC2C(=O)NCCN2Cc2ccc(Cl)c(F)c2)n1 (centres undefined) | i | 2% | -7% | -2% | 11% | 10%
COc1cc2c3nnc(-c4ccc(F)cc4)c-3cn(Cc3ccc(F)cc3)c2cc1OC | i | ? | 40% | -111% | -6% | -6%
O=C1/C(=C/c2ccc([N+](=O)[O-])cc2)C=C(c2ccccc2)N1c1ccccc1 | i | -2% | -1% | -10% | 10% | 9%
CCCOc1ccc(C(=O)CCN2CCCCC2)cc1 | i | -10% | ? | -67% | 1% | 1%
Cc1ccc(NC(=O)NC(=O)CN2CCN(c3ccc(O)cc3)CC2)c(C)c1 | i | -36% | -2% | -1% | 23µM* | -14%
COc1ccccc1/C=C/C(=O)c1cc(Br)ccc1OC(=O)c1ccco1 | ? | ? | ? | -88% | 26µM* | ?
Oc1ccc(Cl)c2cccnc12 | ? | 13µM*! | 7.1µM* | 10µM* | ? | -1%
CCCC[C@@H]1CNC(=O)C(=O)N1CCCCC1CCCCC1 | i | -9% | . | . | . | .
CCCN(C(=O)Cn1nc(Cc2cccnc2)c2ccccc2c1=O)c1ccc(C(C)C)cc1 | . | . | 20µM* | 13µM* | ? | -17%
CCOC(=O)c1ccc(N2C(=O)c3n[nH]c(-c4cccs4)c3C2c2ccc(CC)cc2)cc1 (centres undefined) | . | . | 0.89µM* | -89% | 16µM* | ?
Cc1ccccc1OCCNc1cc(N2CC(C)NC(C)C2)ccc1[N+](=O)[O-] (centres undefined) | 24µM* | ? | ? | -116% | -7% | -18%
N#Cc1cc2cc(Cl)ccc2[nH]c1=O | i | 18% | . | . | . | .
CCN1CCN(c2nc(Nc3cccc(OC)c3)nc(N)c2[N+](=O)[O-])CC1 | i | . | -3% | -10% | -7% | ?
